Laboratory results as given in PubChem BioAssay (NCI).
Compounds without any hit were thinned out: in the full panel of roughly 79,000, 15% have a hit. Unmarked numbers belong to inactive results. Active and inactive are the calls of the source. Rule as the data show it: active = growth inhibition above about 70%; inactive = the rest.

Columns and labels:
[1] = NCI Yeast Anticancer Drug Screen. Data for the rad50 strain (AID 155);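 also: 0% = growth of vehicle-only cultures of the same strain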; settings: S. cerevisiae rad50 strain growth inhibition, stronger effect = higher value
How it was run: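 Relative growth inhibition (compound vs vehicle) was measured in yeast with a defined repair-gene alteration.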

[2] = NCI Yeast Anticancer Drug Screen. Data for the mec2-1 strain (AID 157); settings: S. cerevisiae mec2-1 strain, stronger effect = higher value
How it was run: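 Strain: mec2-1 (DNA repair/cell cycle alteration). Compound exposure, then growth measured; inhibition expressed relative to vehicle.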

[3] = NCI Yeast Anticancer Drug Screen. Data for the sgs1 mgt1 strain (AID 161);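 also: 0% = growth of cultures given vehicle only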; settings: S. cerevisiae sgs1 mgt1 strain, stronger effect = higher value
How it was run: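 Read-out: growth inhibition vs vehicle controls. Cells: mutant yeast strain deficient in DNA damage repair.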

[4] = NCI Yeast Anticancer Drug Screen. Data for the cln2 rad14 strain (AID 165);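 also: 0% = growth equal to vehicle treated cultures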; settings: S. cerevisiae cln2 rad14 strain, stronger effect = higher value
How it was run: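 Compounds are applied to the cln2 rad14 yeast strain, and growth is then compared with that of vehicle-treated cultures to give inhibition.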

[5] = NCI Yeast Anticancer Drug Screen. Data for the bub3 strain (AID 167); settings: S. cerevisiae bub3 mutant strain, stronger effect = higher value
How it was run: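 Screening used yeast with an engineered genetic alteration affecting cell cycle control. Compound-exposed cultures were compared with vehicle cultures, and reduced growth was taken as inhibition.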

[6] = NCI Yeast Anticancer Drug Screen. Data for the mlh1 rad18 strain (AID 175); settings: S. cerevisiae mlh1 rad18 strain growth inhibition, stronger effect = higher value
How it was run: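 Read-out is yeast growth inhibition, calculated against vehicle-only controls. The compound was applied to a strain engineered with DNA damage repair alterations.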

[7] = at 5.0 µM (retest, dose inferred, filed as 0.5)
[8] = at 50.0 µM (retest, dose inferred, filed as 5.0)

SMILES	growth inhibition [1, 7]	growth inhibition [1, 8]	growth inhibition ([1]; at 50.0 µM)	growth inhibition [2, 7]	growth inhibition [2, 8]	growth inhibition ([2]; at 50.0 µM)	growth inhibition [3, 7]	growth inhibition [3, 8]	growth inhibition ([3]; at 50.0 µM)	growth inhibition [4, 7]	growth inhibition [4, 8]	growth inhibition ([4]; at 50.0 µM)	growth inhibition [5, 7]	growth inhibition [5, 8]	growth inhibition ([5]; at 50.0 µM)	growth inhibition [6, 7]	growth inhibition [6, 8]	growth inhibition ([6]; at 50.0 µM)
Cc1nc(N)sc1N=Nc1ccccc1Br	-20%	89% (active)	88% (active)	-11%	97% (active)	94.2% (active)	0%	93% (active)	92.1% (active)	-5%	62%	91.3% (active)	-1%	91% (active)	95.8% (active)	34%	96% (active)	95.8% (active)
CC(=O)Sc1ccc(Br)cc1	0%	73% (active)	45.3%	3%	52%	36.9%	3%	60%	34.9%	-1%	40%	-2.05%	1%	68%	60.3%	-2%	76% (active)	71.2% (active)
CC(C)C[C@H](NC(=O)[C@H](Cc1ccccc1)NC(=O)c1cnccn1)B(O)O	55%	87% (active)	55.8%	33%	70% (active)	30.4%	52%	78% (active)	60.9%	76% (active)	94% (active)	72.9% (active)	69%	90% (active)	72.6% (active)	55%	79% (active)	66.7%
COC(=O)CCCCCCCCCCC(=O)O	-3%	-4%	2.45%	-1%	-2%	-11.6%	-2%	4%	-9.55%	-9%	-4%	-4.75%	-4%	-9%	38.6%	-2%	2%	-6.6%
O=[N+]([O-])c1ccccc1C1CN=NN1c1ccccc1 (configuration not stated)	-9%	47%	-0.9%	-2%	25%	17.9%	-1%	33%	38.2%	-14%	32%	-11.3%	-3%	61%	85.5% (active)	0%	37%	24.9%
CCCCCCCCC[n+]1cccc(C(=O)c2ccccc2)c1	-1%	53%	51.6%	4%	56%	24.8%	-165%	77% (active)	72.7% (active)	-4%	42%	3.95%	0%	70% (active)	82.5% (active)	36%	78% (active)	72.7% (active)
CCOC(=O)/C(=N/NS(=O)(=O)c1c(C)cc(C)cc1C)c1ccco1	-2%	13%	64.6%	-2%	25%	45.5%	2%	41%	50.4%	0%	-4%	38.3%	1%	29%	79.8% (active)	4%	34%	80.7% (active)
CC1(C)CCCC12C=NCC2 (configuration not stated)	2%	16%	17.8%	-2%	18%	-1.15%	-1%	11%	31.9%	1%	1%	-3.95%	2%	10%	43.1%	-28%	27%	22.9%
C[Si](C)(C)CN1C(=O)c2ccccc2C1(O)c1ccccc1 (configuration not stated)	-2%	69%	69.8%	-1%	66%	35.8%	-4%	74% (active)	47.5%	-1%	29%	42.5%	-3%	33%	4.2%	-1%	69%	71.2% (active)
O=C1C=CC(=O)c2ccc(=O)ccc21	38%	99% (active)	22.6%	25%	99% (active)	-1.45%	38%	99% (active)	25.9%	20%	98% (active)	28.4%	27%	99% (active)	-1.35%	71% (active)	98% (active)	51.2%
CC(=O)CCCOC(C)=O	63%	78% (active)	14.7%	22%	40%	-5.8%	77% (active)	78% (active)	7.85%	10%	22%	24.6%	62%	86% (active)	-0.55%	45%	75% (active)	31.6%
C/C(=N\Oc1ncc([N+](=O)[O-])c(O/N=C(\C)c2ccccc2)n1)c1ccccc1	52%	-24%	43.2%	37%	-11%	66.8%	53%	-10%	83% (active)	28%	-20%	45.7%	48%	-16%	50.6%	54%	-11%	94.2% (active)
CCCCCCc1cc(C(=O)N/N=C\c2cccc([N+](=O)[O-])c2)c2ccccc2n1	0%	-7%	-40.9%	-1%	-2%	-9.2%	2%	7%	-19.9%	-5%	-17%	41%	0%	5%	1.45%	0%	-7%	-9.4%
O=[N+]([O-])c1cc(CNCCO)c(O)c2ncccc12	99% (active)	99% (active)	98.7% (active)	100% (active)	99% (active)	99.3% (active)	99% (active)	99% (active)	99.2% (active)	95% (active)	98% (active)	97.9% (active)	99% (active)	99% (active)	99% (active)	99% (active)	99% (active)	98.8% (active)
CCCC/C=C(/CCCNCCc1ccccc1)[Si](C)(C)C	88% (active)	98% (active)	90.4% (active)	90% (active)	99% (active)	93% (active)	98% (active)	99% (active)	93.4% (active)	89% (active)	99% (active)	91.5% (active)	98% (active)	99% (active)	91.5% (active)	97% (active)	99% (active)	90.9% (active)
CCN(CC)C(C)(C)C(=O)/C=C/c1ccc(Cl)c(Cl)c1	13%	97% (active)	92.7% (active)	3%	97% (active)	99.2% (active)	6%	97% (active)	82.7% (active)	-8%	96% (active)	47.9%	5%	98% (active)	96% (active)	0%	95% (active)	95% (active)
S=C(Nc1ccc(Br)c(Cl)c1)SCc1ccc2c(c1)OCO2	49%	97% (active)	88% (active)	49%	98% (active)	88.9% (active)	77% (active)	98% (active)	88.7% (active)	50%	98% (active)	86.1% (active)	76% (active)	98% (active)	88.2% (active)	44%	97% (active)	87.4% (active)
O=C1Nc2ccccc2C(=O)C1(Cc1ccccc1)C(=O)c1ccccc1 (configuration not stated)	14%	26%	97% (active)	-1%	-9%	97.2% (active)	11%	25%	97.5% (active)	-1%	10%	97.5% (active)	11%	12%	97.5% (active)	4%	33%	97.4% (active)
NC(=S)c1cccc(C2Nc3ccccc3O2)c1 (configuration not stated)	-1%	24%	75.1% (active)	0%	11%	44%	9%	18%	39.1%	0%	30%	37.7%	47%	68%	81.7% (active)	37%	61%	76.3% (active)
